Screening data from PubChem BioAssay.
HP1b binding inh: HTS for Inhibitors of HP1-beta Chromodomain Interactions with Methylated Histone Tails; Chromobox protein homolog 1 (Homo sapiens), P83916; hit rate 0.56% among 390,000; AID 540317, 2011; AlphaScreen HP1-beta / biotin-H3K9me3 peptide binding; Potency, µM (series often up to 114 µM), for the others: top-dose activity change, negative = inhibition, actives largely listed as inhibitors; note: nearly all actives have a fitted effect of over 70% in size
Target sequence (P83916 whole entry, looked up): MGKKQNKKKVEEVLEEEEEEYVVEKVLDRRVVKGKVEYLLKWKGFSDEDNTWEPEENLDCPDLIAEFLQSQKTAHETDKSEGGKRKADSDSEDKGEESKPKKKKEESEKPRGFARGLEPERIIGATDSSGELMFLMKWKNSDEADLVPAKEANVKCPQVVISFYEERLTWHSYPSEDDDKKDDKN
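HP1-beta protein (50 nM final) preincubated 30 min at room temperature with biotinylated H3(1-18)K9me3 peptide (50 nM) in PBS pH 7.4, 0.01% Tween-20, then compound added for 30 min. AlphaScreen streptavidin donor/nickel chelate acceptor beads (10 ug/mL final), 30 min dark, luminescence read.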
BAZ2B block: qHTS Assay for Inhibitors of BAZ2B; hit rate 4.4% among 360,000; Potency, µM (titrated, usually from 114 µM), for the others: at the highest dose activity change, negative = inhibition, hits mostly inhibitors; Bromodomain adjacent to zinc finger domain protein 2B (Homo sapiens), Q9UIF8; AlphaScreen BAZ2B-H3K14Ac peptide displacement; note: % is set by controls: 0 for no effect and ±100 for the full control effect; nearly all actives have a fitted effect of over 60% in size
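BAZ2B 50 nM plus b-H3(5-23)K14Ac 50 nM, PBS pH 7.4/0.01% Tween-20, 30 min RT; compound added (max 110 uM), 30 min RT; streptavidin donor/Ni-chelate acceptor beads 10 ug/mL final, 20 min dark; AlphaScreen read.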
JMJD2A Tudor: qHTS Assay for Inhibitors of JMJD2A-Tudor Domain. Lysine-specific demethylase 4A (Homo sapiens), O75164. AlphaScreen JMJD2A-Tudor / H3K4me3 peptide binding. Potency, µM (doses to about 114 µM), for inactives: at the top dose activity change, negative = inhibition, hits mostly inhibitors. hit rate 4.4% among 390,000. AID 504339, 2011; note: % is set by controls: 0 for no effect and ±100 for the full control effect; nearly all actives have a fitted effect of over 50% in size
G9a block: qHTS Assay for Inhibitors of Histone Lysine Methyltransferase G9a; Histone-lysine N-methyltransferase EHMT2 (Homo sapiens), Q96KQ7; hit rate 8.8% among 350,000; Potency, µM (doses to about 102 µM), for the others: top-dose activity, negative = inhibition, actives largely listed as inhibitors; G9a H3K9 monomethylation, AlphaScreen, 2 h; note: % is set by controls: 0 for no effect and ±100 for the full control effect; nearly all actives have a fitted effect of over 75% in size
Target sequence (Q96KQ7 913-1193 limits assumed): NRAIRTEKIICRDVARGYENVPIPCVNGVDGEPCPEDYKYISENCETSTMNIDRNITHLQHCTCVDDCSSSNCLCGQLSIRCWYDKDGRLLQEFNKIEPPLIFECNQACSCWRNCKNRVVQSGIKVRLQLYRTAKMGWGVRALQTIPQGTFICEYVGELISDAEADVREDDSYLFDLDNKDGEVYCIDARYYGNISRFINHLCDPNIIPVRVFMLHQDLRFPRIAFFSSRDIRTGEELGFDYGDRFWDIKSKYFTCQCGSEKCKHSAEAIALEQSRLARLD
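AlphaScreen read-out: biotin-H3K9 peptide (500 nM) methylation by 20 nM enzyme with 20 uM SAM, 2 h at room temperature after 15 min compound preincubation; anti-monomethyl H3K9 antibody plus donor/acceptor beads, 10 min dark.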
PLK1 PBD block: qHTS for Inhibitors of PLK1-PDB (polo-like kinase 1 - polo-box domain): Primary Screen; Serine/threonine-protein kinase PLK1 (Homo sapiens), P53350; Plk1 PBD binding of FITC phosphopeptide, fluorescence polarization; Potency, µM, inactives show max response, negative = inhibition, hits mostly inhibitors; hit rate 2.8% among 360,000; AID 720504, 2013; note: series mostly up to about 57 µM; % is set by controls: 0 for no effect and ±100 for the full control effect; nearly all actives have a fitted effect of over 65% in size
Sfp inh: qHTS Assay for Inhibitors of Bacillus subtilis Sfp phosphopantetheinyl transferase (PPTase) | hit rate 3.5% among 310,000 | 4'-phosphopantetheinyl transferase ffp (Bacillus subtilis), Q9F4F7 | Potency, µM, without a hit: largest response in the series, negative = inhibition, hits mostly inhibitors | Biochemical Sfp PPTase activity, qHTS;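 note: the enzyme is Sfp with the accession as filed and its product quenches rhodamine fluorescence; 0% = enzyme reaction without inhibitor and -100% = no enzyme wells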
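With Hepes-Na pH 7.6 buffer containing 10 mM MgCl2, Sfp (15 nM) modified BHQ-2-YbbR (12.5 uM) using rhodamine-CoA (5 uM). Two reads 30 minutes apart at 525/598 nm yielded each well's rate.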
Starred values were filed as active, the others as inactive; ? = inconclusive; · = no result given; [ ] = dose if it differs, or a comment. The list is not random: actives were taken first. Their share in the collection is about 12%. Calls come from the whole dose curve; as a rule, active = well fitted curve in the direction sought with a large enough effect; inconclusive = small, poorly fitted or top-dose-only effect, or another doubt; inactive = no such curve, though single readings can be large; an effect the other way counts as inactive or inconclusive. Potency is the fitted concentration of half-maximal effect.

SMILES	HP1b binding inh	BAZ2B block	JMJD2A Tudor	G9a block	PLK1 PBD block	Sfp inh
CN1CCN(CCCNC(=O)c2ccc3c(c2)N(Cc2ccccc2)CCS3)CC1	6%	-12%	?	79µM*	2%	-15%
O=C(Nc1ccc(N2CCOCC2)c(C(=O)O)c1)c1ccc(Br)cc1	33%	?	71µM*	-37%[59 µM]	·	·
COc1ccc(F)cc1CN1CCN(C(=O)c2ccc(S(=O)(=O)N3CCCCCC3)cc2)CC1	12%	·	-31%	·	-7%	·
Cc1c(NC(=O)/C=C/c2cn(-c3ccccc3)nc2-c2ccc(F)cc2)c(=O)n(-c2ccccc2)n1C	-19%	?	?	?	11µM*	10%
COc1ccc(-c2cc(C(F)(F)F)n3nc(C(=O)Nc4cc(Cl)cc(Cl)c4)cc3n2)cc1	31%	-12%	3%	8%[59 µM]	·	·
COC(=O)c1c(NC(=O)COc2cc(C)c(Cl)c(C)c2)sc2c1CCCC2	?	24%	-15%	7.1µM*	·	·
Cc1nc2scc(-c3cccs3)c2c(=O)n1CC(=O)O	37%	6%	0%	-3%[59 µM]	-8%	-20%
CCc1nn(CC(=O)NC2CC2)c(=O)c2cc3ccccc3n12	64%	27%	0%	26%[59 µM]	·	·
COC(=O)C1=C(C(=O)OC)SC(=C2C(=S)C(C)(C)N(C(=O)C3CC3)c3ccccc32)S1	7.1µM*	8.9µM*	6.3µM*	1.6µM*	-12%	-12%
CN1CCC(NC(=S)Nc2cccc([N+](=O)[O-])c2)CC1	6%	-20%	-13%	45µM*	-20%	-4%
CC1=C(C(=O)N(C(C)C)C(C)C)CC(CC(=O)NCc2cccs2)C(=O)N1Cc1ccc(C(C)(C)C)cc1 (stereo not given)	·	·	·	·	-12%	·
CCOC(=O)CSc1nc2cc(OC)c(OC)cc2c2nc(-c3ccccc3)nn12	14%	·	-12%	4%[59 µM]	·	·
COc1ccc2occ(C(=O)c3ccccc3)c2c1	175%	48%	76%	113%	-18%	?
COc1ccc(CCN(Cc2ccc(C(C)C)cc2)S(=O)(=O)c2ccc(S(=O)(=O)N(C)C)cc2)cc1OC	14%	9%	-5%	-10%[59 µM]	-3%	7%
CCOc1ccc(NC(=O)Cn2c(=O)oc3cc(S(=O)(=O)NC4CCCC4)ccc32)cc1	43%	-33%	-21%	5%[59 µM]	·	·
Cc1ccc2c(CC(=O)Nc3nnc(C(C)C)s3)coc2c1C	61%	0%	-1%	-2%[59 µM]	·	·
O=C(CN1CCN(c2ccccc2F)CC1)Nc1ccccc1F	36%	-14%	-14%	50µM*	-9%	5%
O=C1CCN(C(=O)Nc2ccccc2Cl)N1	2%	2%	?	10µM*	-7%	-10%
CCOC(=O)N1CCN(C(=O)C[C@@H]2C[C@@]3(C(=O)OCC)CCC=C3N(Cc3ccccc3)C2=O)CC1	·	·	·	·	-5%	·
[S-]c1nnc(-c2ccc(Br)cc2)n1-c1ccccc1.[Zn+2]	21%	79µM*	50µM*	-5%[0.501 µM]	-7%	5%
COc1ccc(-c2nc3c(c(SCC(=O)N4CCOCC4)n2)Cc2c(CO)cnc(C)c2O3)cc1	10%	12%	-35%	88%[59 µM]	-17%	36%
O=S(=O)(NCCN1CCOCC1)c1cc(Cl)c(Cl)cc1Cl	34%	6%	-4%	·	-5%	13%
COc1ccccc1N1CCN(C(c2cc3ccc(C)cc3[nH]c2=O)c2nnnn2C2CCCC2)CC1 (stereo not given)	-1%	?	?	28µM*	-9%	40µM*
COC(=O)c1cccc(NC(=O)CC2C(=O)NCCN2C(=O)Nc2cc(C)cc(C)c2)c1 (stereo not given)	25%	-25%	-23%	15%	-16%	-1%
Cc1cc(NC(=O)CSc2nnc(-c3ccc(O)cc3)o2)no1	41%	-2%	-28%	·	1%	-10%
SMILES	HP1b binding inh	BAZ2B block	JMJD2A Tudor	G9a block	PLK1 PBD block	Sfp inh
COc1cccc(C(=O)COC(=O)COc2c(C)cc(C)cc2C)c1	129%	52%	66%	55%[59 µM]	-2%	·
COc1cc([N+](=O)[O-])ccc1NC(=O)/C=C/C(=O)O	14%	6%	-16%	50µM*	-10%	-25%
N#CCC(=O)N/N=C/c1c(-c2ccccc2)n(-c2ccccc2)c2ccccc12	15%[57 µM]	-29%	-6%	15%	?	56µM*
CC(=O)N1CCN(c2ccc(NC(=O)c3ccccc3)cc2)CC1	29%	3%	-5%	9%	-7%	17%
Cc1cc(C)n2c(SCC(=O)NCc3ccc4c(c3)OCO4)nnc2n1	-22%	-1%	79µM*	11µM*	24µM*	71µM*
COc1ccc2c(c1)c(=O)oc1cc(OCC(=O)N3CCC(C)CC3)ccc12	-45%	?	50µM*	8.9µM*	-29%	-5%
CCOC(=O)C1(C)C=C(Nc2ccc(O)cc2)C(=O)N1c1ccc(O)cc1 (stereo not given)	-15%	50µM*	?	8.9µM*	-1%	50µM*
O=C(CS(=O)(=O)c1cccc2nsnc12)Nc1ccc(F)cc1	8%[57 µM]	-4%	-18%	11%[59 µM]	·	·
O=C(O)COc1ccc2ccccc2c1	·	·	·	·	·	4%
CC1CCN(CCCNC(=O)c2ccc(Cn3c(=S)[nH]c4ccc(Br)cc4c3=O)cc2)CC1	·	?	·	18µM*	·	-14%
Cc1ccc(CNC(=O)c2cc3c(=O)n(C)c4ccccc4c3n2C)o1	30%	13%	-11%	?	0%	56µM*
O=C(Nc1cc(N2CCOCC2)ncn1)NC1(C(F)(F)F)Oc2ccccc2O1	19%	-1%	89µM*	2.2µM*	-16%	7%
CCn1nc(C)c(/C=C2\CCCC3=C2OC(N)=C(C#N)C3c2c(C)nn(CC)c2C)c1C (stereo not given)	·	-8%	·	50µM*	·	15%
CCCCN(C)c1nc(-c2ccco2)c2c(c1C#N)CC(C)(C)OC2	32%	32%	89µM*	45µM*	30µM*	35µM*
Cc1nnc(NC(=O)C23CC4CC(CC(C4)C2)C3)s1	28%	3%	8%	-10%[2.33 µM]	3%	4%
Fc1cccc(COc2ccccc2CNc2ccccc2)c1	-50%	35%	21%	64%[59 µM]	-7%	-4%
Cc1ccc(/C=N/Nc2nc3ccccc3s2)o1	-17%	?	?	?	-4%	?
COc1ccc(OC)c(Nc2nc3ccccc3n3c(C)nnc23)c1	26%	-1%	2%	14%[59 µM]	·	·
S=c1[nH]c2cc(-c3ccccc3)ccc2o1	14%[57 µM]	?	-20%	10µM*	?	?
